Tests used:
[1] = target: Histone H2A type 1 (UniProt P06897); assay: cross-linking mass spectrometry
[2] = target: Histone H3.2 (UniProt P84233); assay: cross-linking mass spectrometry
[3] = target: Histone H4 (UniProt P62799); assay: cross-linking mass spectrometry
[4] = target: Transcription elongation factor A protein 1 (UniProt P23193); assay: cross-link between two proteins; cross-linking mass spectrometry
[5] = target: DNA-directed RNA polymerase II subunit RPB7 (UniProt P62487); assay: as above
[6] = target: Histone H2A type 1 (UniProt P06897); assay: as above
[7] = target: Histone H2B 1.1 (UniProt P02281); assay: as above
[8] = target: Transcription elongation factor SPT4 (UniProt P63272); assay: cross-link between two proteins; cross-linking mass spectrometry; two-hybrid or complementation screen

Measured: listed as a hit

Histone H2B 1.1, P02281
yes: [1] | [2] | [3]

Histone H2A type 1, P06897
yes: [2] | [3] | [4]

Transcription elongation factor SPT5, O00267
yes: [5] | [6] | [7] | [8]
